In the supplement of paper PMC6555819:

What was measured:
Test in all cases: PBM binding z-score (relative to random genomic background probes); higher = stronger binding; sequences stand for … in GC…GCGATTGACAGCGTAGAATGAAGG
[1] = tested on: PPARg:RXRa DBDmut IVT, anti-RXR (DBD mutation: RXRa K156A/R161A, NR concentration 270 nM, RXRa partner concentration 90 nM)
Summary of the method: (§1)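 Antibodies against each partner of ligand-free nuclear receptor dimers (one per run) detected binding on custom Agilent 4×180K protein-binding microarrays after 1 h incubation. The double-stranded probes had 34-nt variable regions carrying direct-repeat seeds, single-nucleotide variants, half-site ablations and random human genomic background sequences. Binding z-scores, from regression-normalized fluorescence, use the random background probes as reference.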

[2] = tested on: PPARg:RXRa IVT, anti-PPARg (NR concentration 270 nM, RXRa partner concentration 90 nM)
Summary of the method: as §1

[3] = tested on: PPARg DBDmut:RXRa IVT, anti-PPARg (DBD mutation: PPARg1 K132A/R137A, NR concentration 270 nM, RXRa partner concentration 90 nM)
Summary of the method: as §1

[4] = tested on: PPARg DBDmut IVT, anti-PPARg (DBD mutation: PPARg1 K132A/R137A, NR concentration 270 nM)
Summary of the method: as §1

[5] = tested on: PPARg homodimer (NR concentration 180 nM)
Summary of the method: as §1

[6] = tested on: PXR:RXRa (NR concentration 270 nM, RXRa partner concentration 90 nM)
Summary of the method: as §1

[7] = tested on: PXR homodimer (NR concentration 270 nM)
Summary of the method: as §1

[8] = tested on: RARa:RXR (NR concentration 270 nM, RXRa partner concentration 90 nM)
Summary of the method: as §1

[9] = tested on: RARa homodimer (NR concentration 270 nM)
Summary of the method: as §1

[10] = tested on: RARb:RXRa (NR concentration 270 nM, RXRa partner concentration 90 nM)
Summary of the method: as §1

Sequence | PBM binding z-score [1] | PBM binding z-score [2] | PBM binding z-score [3] | PBM binding z-score [4] | PBM binding z-score [5] | PBM binding z-score [6] | PBM binding z-score [7] | PBM binding z-score [8] | PBM binding z-score [9] | PBM binding z-score [10]
CCTTACGGGTCACTGTCAGGTTATAGCATTTGGA | 3.32 | 3.7 | 0.509 | -0.255 | 3.86 | 3.99 | -0.056 | 4.71 | 1.03 | 3.87
GCGAATGGGGCAAAGCAGGTTACCATAAGGTTGG | 1.67 | 1.37 | -0.887 | -1.21 | 0.664 | 0.467 | -0.414 | 0.571 | -0.509 | 1.1
TCATATAGCTAAACAGGTGAAAGTCCGTAAGTTA | 1.46 | 0.758 | -0.631 | 0.119 | 0.0802 | 0.228 | -0.231 | 0.404 | 0.0178 | 0.215
ATCTCTAGGTAAAGTTCAGAGAAAGATCGATAGA | 2.15 | 2.79 | 1.18 | 0.787 | 2.17 | 2.04 | 1.86 | 1.25 | 1.48 | 2.51
GATACAGGGTCAAAGCCAGAGTACGCGTATTGAT | 2.68 | 3.63 | 1.47 | 0.035 | 2.25 | 3.75 | 0.314 | 4.76 | 0.583 | 4.03
TCATATAGGTAATGCAGGTGAAAGTCGGCATCTA | 4.18 | 4.3 | 0.872 | 1.17 | 0.782 | 0.415 | 0.211 | 0.602 | 0.52 | 0.41
CGTCCAAGGTCATAGGAGGTCAGTGAGGACAGAT | 3.74 | 4.55 | 1.02 | 0.649 | 5.73 | 6.88 | 11.7 | 6.37 | 3.47 | 5.29
CGAACTAGGTCATCCAGGACAGTAAATACATTGA | 7.97 | 8.2 | 3 | 3.62 | 2.26 | 2.15 | 1.3 | 2.69 | 0.413 | 3.89
TGAATGAGGTTATAAGATCAGGCAACGTTGCAAA | 0.78 | 1.81 | 1.1 | 0.207 | 0.125 | 0.75 | -0.349 | 1.52 | 0.212 | 1.24
TTATATAGGTAAACAGGTGAAAGTCCGTAAGTTA | 6.54 | 6.8 | 2.26 | 1.83 | 1.4 | 0.532 | 0.398 | 0.957 | 1.15 | 0.687
TGAATGAGGTTAAAGATCCGGGAACGTGGCGTCG | 2.22 | 2.41 | 0.774 | 0.25 | 0.436 | 1.11 | -0.152 | 1.84 | -0.669 | 1.72
GCTATTAGTTGAAAGGGTAACCGAATGATTCTCG | 0.535 | 0.734 | 0.307 | 0.443 | 0.807 | 0.366 | 0.207 | 1.02 | 0.465 | 0.813
TGTCAAAGTTCGAAGGTAACGTAAGTATCCACAC | -0.516 | 2.26 | 1.29 | 0.86 | 0.387 | 1.64 | 0.292 | 2.13 | 0.23 | 2.34
GCTTGTCGATCAAGGTTAAGAAAGACTAAGCTAA | -0.33 | 0.582 | 0.163 | 0.0381 | -0.626 | 0.592 | -0.652 | 0.89 | -0.654 | 0.682
TCTTGTAGATCAGCAGGTAAAGAAAGCTGGCCAA | 1.27 | 0.386 | -0.0476 | -0.531 | -0.175 | -0.0594 | -0.358 | 0.111 | 0.0298 | -0.482
ACTAGCAGGCCAAGGGTCAATCAAGATTAGTCCG | 1.29 | 3.74 | -0.502 | -0.4 | 1.86 | 3.34 | -0.202 | 4.28 | -0.127 | 3.33
TTACCCAGGTGAGCTGAGGTCGTTGATCCAACTC | 0.846 | 1.89 | -1.04 | -0.726 | 0.267 | 4.2 | 0.439 | 1.55 | -1.01 | 1.1
AGAACGAGTGCAATGAGTTGATAGCACGGGTGGC | -0.425 | -0.173 | -0.0779 | -0.15 | -0.623 | 1.9 | 7.51 | -0.248 | -1.04 | 0.212
CGTCCCAGGTCATAGGAGGTCAGTGAAGACAGAT | 1.76 | 3.65 | 0.856 | 0.281 | 3.83 | 6.15 | 2.57 | 4.89 | 2.28 | 4.5
TCTTGTAGATTAACAGGAGGTTAAGAAAGATCGA | 1.1 | 0.0101 | -0.776 | 0.403 | -0.439 | 0.578 | 0.157 | 1.25 | 0.212 | 0.685
ACAGACAGGTGAGTGAAGGTAACTCGGCTGGACG | 0.175 | 0.33 | -0.433 | -0.413 | 0.0145 | -0.486 | -0.431 | -0.0751 | -0.294 | 0.411
TCATATAGGTAAATGCTAGTTGAAAGTCCGATCT | 4.01 | 2.25 | 1.08 | 1.1 | 0.913 | 0.488 | 0.757 | 0.405 | 1.01 | 0.37
ACAGACAGGTGACGAAGGTAACTCAGGCTATCAT | 0.762 | 1.19 | 0.0336 | -0.57 | -0.168 | -0.208 | -0.237 | 0.144 | 0.0267 | 0.637
ATTTGTAGGTTAGCTGGGGTCATTCAGACTAGGC | 5.34 | 5.05 | 2.63 | 3.11 | 4.33 | 6.6 | 4.49 | 5.99 | 2.49 | 3.52

Sequence | PBM binding z-score [1] | PBM binding z-score [2] | PBM binding z-score [3] | PBM binding z-score [4] | PBM binding z-score [5] | PBM binding z-score [6] | PBM binding z-score [7] | PBM binding z-score [8] | PBM binding z-score [9] | PBM binding z-score [10]
TAGCCTAGGTCATGTGCCAGTATACCACGCGAAC | 1.78 | 3.01 | 0.0994 | 0.0439 | 1.55 | 1.53 | -0.113 | 2.34 | -0.178 | 3.74
ATCGCTAGGTAAAAGTTCAGTGAATCCCGAGGAT | -0.272 | 1.63 | 0.14 | -0.441 | 0.521 | 1.64 | 1.06 | 1.49 | -0.726 | 2.04
CCTAGTAGGCCAGGGTCACTCAAGCATTTCGCTT | 4.28 | 4.48 | -0.152 | -1.37 | 0.886 | 2.55 | -0.126 | 2.8 | -0.346 | 2.65
ATTTACGGGTCAACGAGGTTATAGCACGCGTATA | 3.42 | 4.88 | 2.57 | 2.5 | 2.8 | 5.6 | 4.18 | 5.97 | 1.69 | 4.48
CCAGACAGGTGAGAAGGTAACTCACCCTCGATTA | 0.889 | 0.707 | -0.339 | -0.245 | 0.968 | 0.325 | 0.219 | 0.748 | 0.925 | 0.764
CCTTACGGGTCACTCCAGGTTGTAGCATCGGAGT | 2.42 | 3.11 | 0.374 | 0.469 | 1.62 | 3.85 | -0.0202 | 3.84 | 0.553 | 3.65
TCTGCTAGGTAAACGATGGTCAGCTAATCTGCTA | 1.06 | 0.192 | -0.37 | -0.397 | -1.72 | -0.369 | -0.821 | -0.233 | -1.63 | -0.0745
TTTCCAAGGTGAGCTGAGGTCGTTGATCCAACTC | 1.18 | 2.2 | 0.272 | 0.546 | 0.272 | 4.97 | 1.26 | 2.04 | -0.538 | 2.1
TCTATTAGTTGATTAGGGCAACTGAAACAGCGGA | 2.22 | 1.45 | 1.14 | 0.725 | -0.0911 | 0.233 | 0.247 | 0.283 | 0.703 | 0.768
ACTATTAGTTGAGACGAGGGCAAACGATAGGTTG | 0.0525 | 0.456 | 1.03 | 1.15 | 0.189 | 1.83 | 0.478 | 0.637 | 0.392 | 0.841
TGTCAAAGTTCAAAGGCAACGTAAGTATCCACAC | -0.195 | 3.82 | 1.26 | 1.83 | 3.71 | 4.86 | 2.97 | 3.97 | 1.3 | 4.97
CCTACTGGGCCATCAGATCATTGATATCAACGTT | 4.57 | 3.97 | 0.261 | 0.0377 | -0.139 | -0.487 | -0.238 | -0.391 | 0.289 | 0.228
ATCGAAAGGTCGTGAGTTGAGTATACAGAAAGGC | -0.00462 | 1.66 | 1.4 | 1.03 | 1.91 | 3.2 | 0.152 | 3.9 | 0.363 | 3.82
TCTAGTAGATCAGCAGGTTAAGAAAGCTGGCCAA | 1.99 | 0.125 | -0.189 | -1.02 | 0.292 | 0.255 | -0.699 | 0.387 | -0.353 | 0.266
CCTAGCAGGCCCGGGTCACTCAAGCATTTCGCTT | -0.956 | -0.289 | -1.26 | -1.82 | 0.788 | 1.78 | -0.484 | 2.49 | -0.473 | 1.63
GCTGGGAGGACAAGGTCAGAGCTTTGTCCGTAGA | 0.282 | 0.836 | -1.6 | -1.38 | 1.02 | 1.89 | -0.0131 | 2.62 | -0.22 | 3.41
CAGACTAGGTCACAGAGGTCAAAGTCCGTGCGTA | 7.57 | 8 | 2.36 | 0.704 | 4.93 | 6.65 | 11.5 | 7.28 | 2.93 | 5.07
TCATATAGTTAAAAGGTGAAAGTCGGTGTGGTAA | 3.12 | 2.36 | 1.13 | 0.7 | 2.01 | 1.38 | 0.951 | 2.72 | 2.03 | 2.02
CCTACTGGGCCACGGAAGGTCATTGATTCAGTGA | 4.56 | 5.51 | -0.609 | -0.824 | 1.7 | 3.57 | 0.303 | 3.15 | 0.0822 | 3
CGTCCAAGGTCAATGCTAGGTCAGTGAGAGCATT | 3.49 | 4.04 | 0.572 | -0.0566 | 6.21 | 5.05 | 2.93 | 6.05 | 1.51 | 5.23
ATCTCTAGGTAAAGATAGTTCAGGGAATGCAAAT | 2.05 | 1.37 | 1.02 | 0.575 | 0.895 | 0.937 | 0.399 | 0.601 | 1.17 | 0.787
TCTTGGAGATCAAGCAGGTTAAGAAAGCCTGAGT | 1.33 | -0.158 | -0.0417 | -0.978 | -0.522 | 0.538 | 0.0928 | 0.684 | -0.244 | 0.272
CTACCAAGGTGAACAAGGGCGTTGATTACTATTC | 2.71 | 2.55 | -0.498 | 0.223 | 0.114 | 0.993 | -0.0327 | 0.539 | -0.306 | 1.81
TGAATGAGGTTAAAGAACAGGGAACGTGGCGTCG | 1.89 | 2.33 | 0.69 | 0.463 | 0.725 | 1.13 | 0.0217 | 1.52 | 0.262 | 1.95
